Records with an inconclusive call do not appear. Calls of active or inactive are those of the source. Unless noted, the call rests on the fitted dose curve; in most records, active means well fitted curve in either direction with a large enough effect (not every such curve was filed as active); inconclusive means small, poorly fitted or top-dose-only effect, or another doubt; inactive means flat fitted curve, though single readings scatter.

The target in assay [1] is Lysosomal acid glucosylceramidase (Homo sapiens) (UniProt P04062). Nature of the assay: Glucocerebrosidase-p2 (AID 348; in the data active means potency below about 10 µM; further: potency means the concentration at half of the fitted maximal effect). The settings on record: purified GBA, blue fluorogenic substrate, 40 min. Put shortly:
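Compounds titrated from 0.6 nM upwards against 0.2 nM enzyme in pH 5.9 citric acid/KH2PO4, taurocholate, tween-20; blue fluorogenic substrate 80 uM, 40 min room temperature, stopped and read Ex 365/Em 440 for AC50.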

The nature of assay [2]: AP1 Signaling Pathway (AID 357).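 Further: ME-180 reporter cells stimulated with EGF at its EC50 level; on the % scale 0 is the no-effect control and ±100 the full control effect.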 The settings on record: ME-180 AP-1-bla reporter, EGF-induced, beta-lactamase ratio, 5 h; at 7.69 µM (top of the series) unless noted. Put shortly: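 In this screen, ME-180 cells in Opti-MEM with 0.5% dialyzed FBS received EC50 EGF and compound titrations for 5 h. AP-1 reporter beta-lactamase was detected via CCF4 ratio, giving AC50 for positive and negative modulators.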

Assay [3] in a line: NFAT Signaling Pathway (AID 444).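 Further: carbachol stimulus at about its EC50 of 1 µM final; on the % scale 0 is the no-effect control and ±100 the full control effect.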 The settings on record: Jurkat NFAT-bla M1, carbachol, beta-lactamase ratio, 5 h; at 7.69 µM (top of the series) unless noted. The gist of the method: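 Read-out: CCF4 FRET ratio (460 nm/530 nm) after 1 h RT dye loading, used for %activity and AC50 from titration series. Cells: Jurkat NFAT-β-lactamase/M1 line, treated with compound plus 1 uM carbachol for 5 h, 37 °C.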

The nature of assay [4]: Stat Signaling Pathway (AID 446).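 Further: ME-180 cervical cancer cells given 40 pM IL-6 alongside compound; SIE-controlled beta-lactamase reporter measured as 460/530 nm FRET emission ratio; on the % scale 0 is the no-effect control and ±100 the full control effect.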 The following applies: ME-180 (cervical carcinoma) SIE beta-lactamase reporter, IL-6 stimulated, 5 h; at 7.69 µM (top of the series) unless noted. Put shortly:
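ME-180 cells carrying a SIE-driven beta-lactamase reporter are stimulated with 40 pM IL-6 for 5 h at 37C in the presence of compound. The 460/530 nm FRET substrate ratio is read after 2.5 h at RT. Data are normalised to 300 pM IL-6 and to 125 nM JAK inhibitor controls.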

Assay [5] deals with Glucocorticoid receptor (Homo sapiens) (UniProt P04150). Kind of assay: GR-EFC Redistribution (AID 451; calls by dose curve; further: potency means the concentration at half of the fitted maximal effect). The following applies: CHO-K1 GR-EFC translocation, beta-gal luminescence, 2 h. Put shortly: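 Translocation of GR-ED fusion to nuclear EA restores b-gal, read by luminescence after 1 h room-temperature detection. Engineered CHO-K1 biosensor cells, 1,000/well, exposed 2 h at 37 C to titrations up to 46 uM final.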

Assay [6] has as its target Mitogen-activated protein kinase 10 (Mus musculus) (UniProt Q61831). Kind of assay: JNK3 AlphaScreen Assay (AID 530).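 Further: kinase came from lysate of stimulated human HepG2 cells; signal reports phosphorylation of biotinylated GST-cJun 1-79 at Ser73 with 10 µM ATP; on the % scale 0 is the no-effect control and ±100 the full control effect.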 The settings on record: JNK3 lysate, c-Jun phosphorylation; series mostly up to 57.1 µM. The gist of the method: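 Room-temperature AlphaScreen kinase assay; pre-activated HepG2 lysate as JNK3 source, biotin-GST-cJun(1-79) substrate, 10 uM ATP, compound 15 min preincubation.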
Background: In Alpha technology, singlet oxygen from a donor bead excites a nearby acceptor bead.

The target in assay [7] is 3',5'-cyclic-AMP phosphodiesterase 4B (Homo sapiens) (UniProt Q07343). Nature of the assay: qHTS Assay for Inhibitors of PDE-IV (AID 607; active means well fitted activation curve with a large enough effect in the main read-out, with a control signal flat, not every such curve was filed as active; further: % of control where 0% means no effect). The settings on record: HEK293 ACTOne CNG channel cells, membrane potential fluorescence; series mostly up to 22.9 µM. The gist of the method:
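HEK293 ACTOne cells with CNG channel (1000/well), endogenous PDE4; membrane potential dye, compounds up to 22.9 uM final. Fluorescence Ex 535/Em 590; RO 20-1724 (100 uM final) as reference.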
Background: Quantitative high-throughput screening tests each substance at several concentrations.

Assay [8] in a line: qHTS Assay for Lipid Storage Modulators (AID 1519; calls by dose curve). The following applies: Drosophila S3 cells, BODIPY lipid droplet/cell ratio, laser cytometry, cells loaded with oleic acid; for activity change, negative = inhibition: at 57.5 µM (top of the series). The gist of the method: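 Cells seeded at 5,000 per well were treated with compounds over a concentration series and loaded with oleic acid (400 uM, as added). Lipid droplet fluorescence (488 nm excitation, 500-530 nm channel) was read by laser-scanning cytometry and normalized to 20 uM Triacsin C.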

Assay [9] addresses Cytochrome P450 1A2 (Homo sapiens) (UniProt P05177). Kind of assay: p450-cyp1a2 (AID 410; calls by dose curve; further: potency means the concentration at half of the fitted maximal effect). The following applies: recombinant CYP1A2, luciferin-ME demethylation, luminescence; series mostly up to 57 µM. Put shortly:
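Human CYP1A2 (20nM) demethylated Luciferin-ME at its Km (100uM) in 100mM KPO4. After 10 min compound preincubation, NADPH regeneration ran the reaction 60 min at room temperature. Luciferin was read by luminescence, normalized to 57 uM furafylline.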

The target in assay [10] is Glucocorticoid receptor (Homo sapiens) (UniProt P04150). Kind of assay: GR-GFP Redistribution (AID 450;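 active means compounds whose dose series gives a full or clear partial fitted curve of increased nuclear translocation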; further: potency means the concentration at half of the fitted maximal effect). The following applies: U2OS GR-GFP nuclear translocation, laser cytometry, 2 h.
In assay [11] the target is Cytochrome P450 3A4 (Homo sapiens) (UniProt P08684). Kind of assay: qHTS Assay for Inhibitors and Substrates of Cytochrome P450 3A4 (AID 884; active means well fitted curve in the direction sought with a large enough effect; an effect the other way counts as inactive or inconclusive; further: potency means the concentration at half of the fitted maximal effect; nearly all actives have a fitted effect of over 50% in size). The following applies: recombinant CYP3A4, Luciferin-PPXE luminescence; series mostly up to 57.1 µM. Put shortly: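 20 nM human CYP3A4 with 25 uM Luciferin-PPXE (at KM) in 200 mM KPO4, preincubated 10 min with compound; NADPH regeneration started a 60 min RT reaction. Luciferin detected by luminescence, normalized to 57 uM ketoconazole as full inhibition.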

For assay [12] the target is unchanged. Nature of the assay: qHTS Assay for Activators of Cytochrome P450 3A4 (AID 885; active means well fitted curve in the direction sought with a large enough effect; an effect the other way counts as inactive or inconclusive; further: nearly all actives have a fitted effect of over 65% in size). The settings on record: recombinant CYP3A4, Luciferin-PPXE luminescence, 60 min; series mostly up to 57.1 µM. The gist of the method: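 Human CYP3A4 (20 nM) with Luciferin-PPXE at 25 uM (its KM) in 200 mM KPO4; 10 min compound preincubation, then NADPH regeneration and 60 min reaction at RT. Luciferin read by luminescence; normalized to 57 uM ketoconazole full inhibition.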

Assay [13] in a line: Confirmation and Secondary Assay for Modulators of Hemoglobin Beta Chain Splicing at IVS2 654 locus (AID 910; active means well fitted curve in the direction sought with a large enough effect; an effect the other way counts as inactive or inconclusive;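 further: HeLa cells stably carrying EGFP split by mutant beta-globin IVS2-654 intron; per-well total GFP intensity by laser scanning cytometry after 2-day treatment; % of control where 0% means no effect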). The settings on record: HeLa EGFP-654 splicing reporter, GFP fluorescence, 48 h; series mostly up to 38.3 µM. Put shortly:
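Readout: per-well total peak green fluorescence (488 nm ex, 500–520 nm em) from objects 5–250 µm, reflecting correct splicing of an EGFP-654 reporter. Compounds were applied for 2 days at 37 °C to overnight-plated HeLa EGFP-654 cells; controls were DMSO and 500 nM IVS2-654 PNA.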

Assay [14] is described as follows: Confirmation and Secondary Assay for Modulators of Hemoglobin Beta Chain Splicing at IVS2 705 locus (AID 930; active means well fitted curve in the direction sought with a large enough effect; an effect the other way counts as inactive or inconclusive;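 further: HeLa cells stably expressing the EGFP-705 splicing reporter; GFP fluorescence per well restored by corrected splicing of the IVS2-705 intron in EGFP; % of control where 0% means no effect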). The following applies: HeLa EGFP-705 splicing reporter, GFP fluorescence, 48 h; series mostly up to 38.3 µM. Put shortly:
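Splice-correction reporter: EGFP cDNA split by beta-globin intron 2 bearing the 705 mutation, stably in HeLa. Compound incubation 2 days, 37C; fluorescent objects 5-250 µm summed per well.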

For assay [15], the target named is Ubiquitin carboxyl-terminal hydrolase 1 (Homo sapiens) (UniProt O94782). Nature of the assay: Inhibitors of USP1/UAF1: Pilot qHTS (AID 504865; active means well fitted curve in the direction sought with a large enough effect; an effect the other way counts as inactive or inconclusive;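 further: rhodamine fluorescence freed from ubiquitin-rhodamine substrate followed over time; top concentration of the series differs between compounds; on the % scale 0 is the no-effect control and ±100 the full control effect; nearly all actives have a fitted effect of over 35% in size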). The settings on record: purified USP1/UAF1, Ub-rhodamine cleavage fluorescence; series mostly up to 54.9 µM. Put shortly: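 Enzyme-free wells gave the negative control, while test wells held 1nM USP1/UAF1 preincubated with compound for 15 min at room temperature. Ub-Rho at 150nM final started the reaction, and fluorescence at 480/540 nm was recorded kinetically.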

Where [16] appears, read: measured here: cell count channel max response.
The mark [17] stands for this setting: measured here: lipid channel max response.

Lysosomal acid glucosylceramidase (Homo sapiens), sequence (P04062 whole entry, looked up): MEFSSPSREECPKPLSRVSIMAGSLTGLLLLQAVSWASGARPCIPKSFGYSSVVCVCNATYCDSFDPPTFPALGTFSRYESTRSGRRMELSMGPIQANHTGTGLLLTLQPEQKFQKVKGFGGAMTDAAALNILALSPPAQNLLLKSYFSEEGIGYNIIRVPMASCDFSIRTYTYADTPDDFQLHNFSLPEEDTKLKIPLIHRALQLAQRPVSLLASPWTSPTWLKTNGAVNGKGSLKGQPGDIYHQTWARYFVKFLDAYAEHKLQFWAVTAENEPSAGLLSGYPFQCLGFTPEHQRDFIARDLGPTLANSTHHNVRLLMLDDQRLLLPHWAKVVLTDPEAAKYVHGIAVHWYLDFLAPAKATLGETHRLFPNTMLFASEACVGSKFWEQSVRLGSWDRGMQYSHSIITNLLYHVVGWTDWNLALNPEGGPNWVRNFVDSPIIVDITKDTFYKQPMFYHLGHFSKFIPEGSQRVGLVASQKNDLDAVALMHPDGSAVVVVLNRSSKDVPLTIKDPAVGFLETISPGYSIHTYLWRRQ
Ubiquitin carboxyl-terminal hydrolase 1 (Homo sapiens), sequence (O94782 whole entry, looked up): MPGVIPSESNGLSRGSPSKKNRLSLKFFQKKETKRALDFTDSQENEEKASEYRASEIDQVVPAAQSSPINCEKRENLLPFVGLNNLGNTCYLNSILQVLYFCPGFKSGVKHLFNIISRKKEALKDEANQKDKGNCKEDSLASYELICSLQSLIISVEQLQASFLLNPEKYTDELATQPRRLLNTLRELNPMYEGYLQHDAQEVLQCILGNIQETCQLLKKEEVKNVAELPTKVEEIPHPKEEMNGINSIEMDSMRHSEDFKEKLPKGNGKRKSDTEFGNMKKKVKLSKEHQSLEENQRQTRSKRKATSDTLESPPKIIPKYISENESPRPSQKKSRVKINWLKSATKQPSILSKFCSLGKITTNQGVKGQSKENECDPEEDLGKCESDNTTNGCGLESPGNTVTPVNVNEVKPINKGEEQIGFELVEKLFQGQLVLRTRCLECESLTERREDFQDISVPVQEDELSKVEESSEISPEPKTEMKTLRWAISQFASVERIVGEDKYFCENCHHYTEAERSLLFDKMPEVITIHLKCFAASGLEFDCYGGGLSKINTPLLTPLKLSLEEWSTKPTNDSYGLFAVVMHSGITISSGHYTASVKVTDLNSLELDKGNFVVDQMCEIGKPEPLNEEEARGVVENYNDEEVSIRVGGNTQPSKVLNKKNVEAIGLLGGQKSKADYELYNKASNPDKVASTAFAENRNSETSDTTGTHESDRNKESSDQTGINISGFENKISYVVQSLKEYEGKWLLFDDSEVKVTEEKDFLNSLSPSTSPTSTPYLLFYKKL
Glucocorticoid receptor (Homo sapiens), sequence (P04150 whole entry, looked up, the tested form may be a part): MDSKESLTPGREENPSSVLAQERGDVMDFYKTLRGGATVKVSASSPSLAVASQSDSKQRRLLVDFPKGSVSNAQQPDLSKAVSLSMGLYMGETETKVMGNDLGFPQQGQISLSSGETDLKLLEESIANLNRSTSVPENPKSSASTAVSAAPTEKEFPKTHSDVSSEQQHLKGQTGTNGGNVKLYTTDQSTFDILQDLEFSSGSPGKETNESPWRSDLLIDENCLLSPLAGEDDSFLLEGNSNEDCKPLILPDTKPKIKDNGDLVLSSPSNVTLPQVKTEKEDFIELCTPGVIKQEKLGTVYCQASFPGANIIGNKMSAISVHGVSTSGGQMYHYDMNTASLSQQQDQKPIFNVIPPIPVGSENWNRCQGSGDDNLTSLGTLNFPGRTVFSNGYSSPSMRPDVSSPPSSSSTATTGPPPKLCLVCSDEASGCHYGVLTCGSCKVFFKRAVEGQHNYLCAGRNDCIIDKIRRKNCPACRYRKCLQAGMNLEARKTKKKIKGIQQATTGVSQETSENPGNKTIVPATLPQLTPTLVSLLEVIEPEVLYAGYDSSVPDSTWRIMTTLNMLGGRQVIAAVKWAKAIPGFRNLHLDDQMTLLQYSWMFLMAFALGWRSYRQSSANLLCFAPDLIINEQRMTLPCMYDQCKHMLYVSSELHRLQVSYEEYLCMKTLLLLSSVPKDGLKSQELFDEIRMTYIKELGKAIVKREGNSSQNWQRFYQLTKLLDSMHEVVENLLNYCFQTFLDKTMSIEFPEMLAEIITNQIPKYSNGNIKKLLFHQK
3',5'-cyclic-AMP phosphodiesterase 4B (Homo sapiens), sequence (Q07343 whole entry, looked up): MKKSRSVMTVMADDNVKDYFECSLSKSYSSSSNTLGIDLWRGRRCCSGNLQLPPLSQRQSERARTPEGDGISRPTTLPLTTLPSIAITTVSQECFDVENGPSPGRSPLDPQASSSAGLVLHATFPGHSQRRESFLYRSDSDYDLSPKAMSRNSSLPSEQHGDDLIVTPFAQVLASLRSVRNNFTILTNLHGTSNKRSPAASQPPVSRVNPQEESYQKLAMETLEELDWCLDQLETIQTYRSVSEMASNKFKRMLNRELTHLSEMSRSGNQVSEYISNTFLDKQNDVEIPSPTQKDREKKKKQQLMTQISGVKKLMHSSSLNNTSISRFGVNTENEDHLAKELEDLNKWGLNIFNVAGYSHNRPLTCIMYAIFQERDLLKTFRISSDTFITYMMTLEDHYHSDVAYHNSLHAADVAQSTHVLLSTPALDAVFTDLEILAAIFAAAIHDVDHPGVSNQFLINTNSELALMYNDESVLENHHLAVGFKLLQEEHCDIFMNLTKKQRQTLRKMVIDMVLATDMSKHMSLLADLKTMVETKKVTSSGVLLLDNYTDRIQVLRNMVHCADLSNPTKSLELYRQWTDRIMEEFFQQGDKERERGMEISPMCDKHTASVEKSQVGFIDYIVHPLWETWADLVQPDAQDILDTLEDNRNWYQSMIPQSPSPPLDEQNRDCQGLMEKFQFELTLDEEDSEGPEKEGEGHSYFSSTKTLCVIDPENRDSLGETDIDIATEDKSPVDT
Cytochrome P450 3A4 (Homo sapiens), sequence (P08684 whole entry, looked up): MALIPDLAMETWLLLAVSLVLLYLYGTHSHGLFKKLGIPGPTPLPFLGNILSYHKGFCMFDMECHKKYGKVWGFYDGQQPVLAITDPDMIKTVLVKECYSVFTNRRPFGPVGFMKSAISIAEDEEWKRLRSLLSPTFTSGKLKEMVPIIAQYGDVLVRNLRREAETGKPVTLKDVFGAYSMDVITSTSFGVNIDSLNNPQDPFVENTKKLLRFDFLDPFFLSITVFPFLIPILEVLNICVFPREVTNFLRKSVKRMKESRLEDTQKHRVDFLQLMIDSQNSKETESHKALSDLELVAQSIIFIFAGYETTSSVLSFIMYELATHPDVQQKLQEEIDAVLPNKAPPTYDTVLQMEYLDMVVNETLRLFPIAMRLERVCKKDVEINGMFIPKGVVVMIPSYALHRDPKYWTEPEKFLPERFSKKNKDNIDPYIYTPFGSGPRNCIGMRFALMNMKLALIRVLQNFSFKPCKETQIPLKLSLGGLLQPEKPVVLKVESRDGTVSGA
Cytochrome P450 1A2 (Homo sapiens), sequence (P05177 whole entry, looked up): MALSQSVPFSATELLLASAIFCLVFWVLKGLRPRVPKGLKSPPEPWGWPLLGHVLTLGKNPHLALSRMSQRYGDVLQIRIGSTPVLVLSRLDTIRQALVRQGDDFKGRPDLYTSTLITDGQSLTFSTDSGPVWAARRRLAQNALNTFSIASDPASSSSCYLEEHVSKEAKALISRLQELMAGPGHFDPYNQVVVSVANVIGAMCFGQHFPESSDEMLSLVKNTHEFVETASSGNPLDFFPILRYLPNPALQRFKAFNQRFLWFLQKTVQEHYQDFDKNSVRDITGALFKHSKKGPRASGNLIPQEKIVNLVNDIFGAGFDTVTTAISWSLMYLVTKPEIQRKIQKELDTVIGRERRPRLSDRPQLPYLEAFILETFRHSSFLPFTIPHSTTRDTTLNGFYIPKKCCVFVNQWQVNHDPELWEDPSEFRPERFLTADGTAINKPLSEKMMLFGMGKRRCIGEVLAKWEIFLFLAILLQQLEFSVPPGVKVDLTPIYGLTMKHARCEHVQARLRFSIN

As to `O=C(Oc1ccccc1)N1CCC2(CCCN(c3ccncc3)C2)CC1`, the Potency in assay [1] was > 11.4 µM (inactive); in assay [5] it was > 46 µM (inactive). For the same compound, the activity change, negative = inhibition in assay [2] is 14.2% (inactive); in assay [3], -80.6% (active); in assay [8], 4.64% (inactive). In addition, the activity, negative = inhibition in assay [4] was 18.8% (inactive). For the same compound, the Potency result in assay [6] and in assay [7] was “inactive” each time. Further, the max response in assay [8] (setting [16]) is 1.04%; in assay [8] (setting [17]), 10.6%.

`COc1ccc(C(=O)N2CCC3(CC2)CN(c2ccccn2)C3)cc1`: the Potency in assay [1] is > 11.4 µM (inactive); in assay [5], > 46 µM (inactive). In addition, the activity change, negative = inhibition was 3.74% (inactive) in assay [2], -14.4% (inactive) in [3] and 6.8% (inactive) in assay [8]. Moreover, the activity, negative = inhibition in [4] was -24.1% (inactive). Also, the Potency result in assay [6] and in assay [7] was “inactive” in each case. The max response was 15.9% in assay [8] (setting [16]) and 29.6% in assay [8] (setting [17]).

On to `Cc1cccc(CNc2cc(-c3cccc(NS(C)(=O)=O)c3)ncn2)c1`, for which the Potency in assay [1] was > 11.4 µM (inactive); in assay [9] it was 10 µM (active); in assay [10] it was > 46 µM (inactive); in assay [5] it was > 46 µM (inactive); in assay [11], 2 µM (active). Besides, the activity change, negative = inhibition in assay [3] is 20% (inactive); in assay [8], -2.47% (inactive). The activity, negative = inhibition in [4] was -17.8% (inactive). Also, the Potency result in assay [6], in assay [7], in assay [12], in [13] and in assay [15] was “inactive” each time. In addition, the compound was classed as inactive in assay [14]. Also, the max response in assay [8] (setting [16]) was -3.18%; in assay [8] (setting [17]) it was -3.48%.

As to `CN1CCN(c2ccnc(-c3ccccc3C(F)(F)F)n2)CC1`, the Potency is > 11.4 µM (inactive) in assay [1], > 46 µM (inactive) in assay [10] and > 46 µM (inactive) in assay [5]. The activity change, negative = inhibition is 8.46% (inactive) in [2] and 3.24% (inactive) in assay [8]. Moreover, the activity, negative = inhibition in [4] was 3.89% (inactive). Besides, the Potency entry in assay [6], in assay [13] and in assay [15] was “inactive” each time. Moreover, the outcome in [14] was inactive. In addition, the max response in assay [8] (setting [16]) was -19.5%; in [8] (setting [17]) it was -14.8%.

For `O=C(c1ccncc1)N1CCC[C@@]2(CCN(c3cccc(-c4ccccc4)c3)C2)C1`, the Potency was > 11.4 µM (inactive) in [1] and > 46 µM (inactive) in [5]. For the same compound, the figures for the activity change, negative = inhibition in assay [2], in [3] and in [8] were -13.8% (inactive), -1.5% (inactive) and 1.7% (inactive), respectively. For the same compound, in assay [4], the activity, negative = inhibition is -6.3% (inactive). Moreover, the Potency result in assay [7] is “inactive”. The max response in assay [8] (setting [16]) was 8.47%; in assay [8] (setting [17]) it was 13%.

Consider `CN(C)Cc1ccccc1-c1cncnc1NCc1ccccc1`, for which the Potency in assay [1] is > 11.4 µM (inactive); in assay [10], > 46 µM (inactive); in assay [5], > 46 µM (inactive). The activity change, negative = inhibition in assay [2] was 9.42% (inactive); in assay [8] it was 4.16% (inactive). The activity, negative = inhibition in [4] is -4.85% (inactive). For the same compound, the Potency result in assay [6], in assay [7], in [13] and in assay [15] was “inactive” in each case. Moreover, the result in [14] was inactive. Further, the max response in assay [8] (setting [16]) was determined as 9.37%; in assay [8] (setting [17]) it was 10.2%.

The record behind these values is PubChem BioAssay (NCATS).
